Source: PubChem (National Center for Advancing Translational Sciences (NCATS))
Luc counter – counter-screen: inhibitors of Kinase-Glo firefly luciferase. Potency, µM (titrated, usually from 38.3 µM), inactives show at the highest dose activity change, negative = inhibition, usual class: inhibitors. 200,000 tested, 0.28% active. Kinase-Glo luciferase, ATP luminescence, 8 min. AID 1379. Q27757; also: % is scaled to controls: 0 for no effect and ±100 for the full control effect; nearly all actives have a fitted effect of over 60% in size
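Substrate mix (final 50 mM imidazole pH 7.2, 50 mM KCl, 7 mM MgCl2, 10 uM ATP, 0.01% Tween 20, 0.05% BSA) plus pin-tool compound, then Kinase-Glo detection mix; 8 min ambient, luminescence read.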
SMN2 splice enh – increases expression of the SMN2 splice variant | HEK293 SMN2-luciferase splicing reporter, luminescence, 30-36 h | Potency, µM (highest dose often 46.1 µM), for the others: at the top dose activity change, positive = activation, usual class: activators | 210,000 tested, 2.8% active | AID 1458; also: % of control where 0% means no effect; nearly all actives have a fitted effect of over 55% in size
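qHTS luciferase splicing reporter: luminescence rises when SMN2 exon 7 is included in transfected HEK293 cells. Compound exposure lasted 30-36 h at 37C, with 4.5 mM final sodium butyrate as control, followed by a ONE-Glo read.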
Rab9 promoter act – Rab9 promoter activation; Huh7 Rab9 promoter-luciferase reporter, luminescence, 24 h; Potency, µM (series often up to 9.22 µM), for the others: at the top dose activation, negative = inhibition, hits mostly activators; 320,000 tested, 2.8% active; AID 485297; also: % of control where 0% means no effect; nearly all actives have a fitted effect of over 60% in size
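Huh7 reporter line, Rab9 promoter upstream of luciferase. Compound exposure 24 h at 37 °C in reduced-serum medium with 10% FBS. Read-out: luminescence.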
NPC1 promoter act – activates the NPC1 promoter | Potency, µM (titrated, usually from 9.22 µM), for inactives: at the highest dose activation, hits mostly activators | Huh7 NPC1 promoter luciferase reporter, 24 h | AID 485313 | 320,000 tested, 2.4% active; also: % of control where 0% means no effect; nearly all actives have a fitted effect of over 60% in size
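In 1536-well qHTS, Huh7 cells harboring an NPC1 promoter–luciferase construct received compound for 24 h; activation was quantified by luminescence following luciferase reagent addition.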
ELG1 genotox – genotoxicity induction in ELG1-luciferase HEK293T cells; HEK293T ELG1-luciferase reporter, luminescence, 16 h; 330,000 tested, 1.3% active; Potency, µM (titrated, usually from 46 µM), without a hit: top-dose activity change, positive = activation, usual class: activators; also: % of control where 0% means no effect; nearly all actives have a fitted effect of over 60% in size
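Luminescence read-out: rising ELG1-luciferase signal, reflecting elevated ELG1 protein under genetic stress, flags genotoxic compounds. Cells were treated for 16 hr at 37 °C before ONE-Glo detection.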
FLuc modulator – firefly luciferase modulation, counter-screen for miR-21 project; P08659; purified FLuc, Km substrates, luminescence inhibition; Potency, µM (highest dose often 57.5 µM), without a hit: at the highest dose activity change, negative = inhibition, most hits filed as inhibitors; 360,000 tested, 6.9% active; AID 588342;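 also: plate controls were vehicle for no effect and reference inhibitor for full effect; nearly all actives have a fitted effect of over 55% in size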
Target sequence (P08659 whole entry, looked up): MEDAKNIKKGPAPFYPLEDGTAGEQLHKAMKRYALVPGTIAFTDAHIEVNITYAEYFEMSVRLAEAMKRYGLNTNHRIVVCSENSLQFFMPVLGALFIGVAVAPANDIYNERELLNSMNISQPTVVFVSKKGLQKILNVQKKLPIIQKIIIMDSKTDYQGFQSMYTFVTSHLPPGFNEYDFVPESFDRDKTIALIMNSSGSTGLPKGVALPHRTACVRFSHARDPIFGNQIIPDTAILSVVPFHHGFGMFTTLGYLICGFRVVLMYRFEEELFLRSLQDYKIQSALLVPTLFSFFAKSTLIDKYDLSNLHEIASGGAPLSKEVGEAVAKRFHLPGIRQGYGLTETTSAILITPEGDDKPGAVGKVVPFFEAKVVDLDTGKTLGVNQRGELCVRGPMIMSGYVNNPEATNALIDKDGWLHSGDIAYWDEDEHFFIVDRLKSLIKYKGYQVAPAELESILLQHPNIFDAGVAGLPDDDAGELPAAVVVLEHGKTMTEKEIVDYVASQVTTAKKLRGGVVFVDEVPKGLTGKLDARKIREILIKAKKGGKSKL
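Purified P. pyralis luciferase (10nM final) with 10uM D-luciferin and 10uM ATP (Km levels) in 50mM Tris acetate pH 7.5, 10mM Mg acetate, 0.01% Tween-20, 0.05% BSA; qHTS 6-point titration, ~60 µM downward; luminescence read.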
* = called active by the depositor; u = inconclusive; x = no result given; [ ] = another dose, or the depositor's remark. Hits are enriched below; roughly 7.4% of the tested compounds scored in any of these assays. Calls follow the shape of the dose curve; as a rule, active = well fitted curve in the direction sought with a large enough effect; inconclusive = small, poorly fitted or top-dose-only effect, or another doubt; inactive = no such curve, though single readings can be large; an effect the other way counts as inactive or inconclusive. Potency is read from the fitted curve at half-maximal effect.

SMILES	Luc counter	SMN2 splice enh	Rab9 promoter act	NPC1 promoter act	ELG1 genotox	FLuc modulator
O=C(Nc1nccs1)c1ccc(Br)s1	x	x	3.98µM*	u	u	15.1µM*
CC1=NN2C(=N)/C(=C\c3ccc(SCc4ccccc4)o3)C(=O)N=C2S1	-1.1%	-17.9%	2.3%	-3.8%	3.2%	-6.5%
COC(=O)Cc1ccc(NC(=S)N2CCN(C)CC2)cc1	-2.3%	u	21.3%	9.6%	11.3%	5.36µM*
N/C(=N\OC(=O)COc1ccc(Cl)cc1Br)c1ccncc1	1.9%	11.2µM*	3.55µM*	3.55µM*	8.2µM*	10.7µM*
Cc1ccc2nc(N(CCN3CCOCC3)C(=O)CCS(=O)(=O)c3ccccc3)sc2c1	x	x	u	u	u	-2.1%
O=C(CCSCc1ccccc1Cl)N1CCN(c2ccccn2)CC1	0.0%	4.1%	u	u	3.9%	23.9µM*
COc1ccc(C(=O)N2CCN(c3ccc(NC(=O)c4cccs4)cc3)CC2)cc1	x	x	0.7%	-6.0%	-24.1%	-0.5%
O=C(Nc1ccc(Cc2ccncc2)cc1)c1ccc(Br)o1	3.6%	-9.0%	19.8%	11.2%	1.8%	u
CC(=O)NCCNc1ccc([N+](=O)[O-])cn1	-0.9%	13.2%	1.3%	-1.1%	-0.2%	2.8%
Oc1ccc(/C=N/N2CCOCC2)c(O)c1O	-12.2%	8.8%	6.1%	-4.2%	-14.2%	u
S=C(S)NCCN1CCNCC1	-6.2%[7.66 µM]	-1.5%[9.22 µM]	x	x	x	x
C=CCn1c(N)c(C(=O)Nc2ccc(C)cc2)sc1=S	0.6%	20.4%	2.82µM*	u	u	1.2µM*
COc1ccc(C(=O)/C=C/Nc2ccccn2)c(OC)c1	x	x	0.891µM*	0.562µM*	1.83µM*	3.38µM*
COc1ccc(-c2cccc(NS(=O)(=O)c3ccccc3[N+](=O)[O-])c2)nn1	x	x	4.2%	-1.0%	2.8%	1.5%
COc1cc(Cl)c(C)cc1Nc1nc2ccccc2nc1NS(=O)(=O)c1ccccc1	x	-12.6%	x	x	x	u
COc1ccc(NC(=O)COC(=O)c2c3c(nc4ccccc24)CCCC3)cc1	-0.2%	-29.3%	-4.1%	3.8%	4.6%	u
CC(=O)CC(c1ccccc1)S(=O)(=O)c1ccc(C)cc1 (stereo unspecified)	-4.8%	5.3%	1.7%	-4.6%	3.8%	-0.3%
O=C(Nc1ccc(NS(=O)(=O)c2ccccc2)cc1)c1ccccc1	x	x	0.0%	-0.1%	5.6%	-1.7%
Cc1ccc(/C=N/Nc2nc3ccccc3s2)o1	-5.4%	2µM*	u	u	0.82µM*	0.849µM*
Cc1ccc(OCCSc2ncccn2)c(C)c1	-7.3%	3.16µM*	0.501µM*	0.631µM*	u	2.13µM*
CCc1ccc(NC(=O)CC2C(=O)N(c3cccc(OC)c3)C(=O)N2Cc2ccco2)cc1 (stereo unspecified)	x	x	x	x	x	-10.3%
CCN1CCN(C(=O)c2cc(-c3ccco3)nc3ccccc23)CC1	x	x	-2.7%	1.0%	2.4%	u
Nc1c(C(=O)Nc2ccccc2Cl)nnn1-c1ccc2c(c1)OCCO2	x	x	1.12µM*	0.794µM*	u	1.07µM*
O=C(COc1ccccc1Cl)Nc1ccc2c(c1)OCCO2	-2.4%	x	1.58µM*	3.98µM*	4.11µM*	4.78µM*
CCc1noc(C)c1C(=O)NCCc1ccccc1	x	x	u	u	16.4µM*	u
SMILES	Luc counter	SMN2 splice enh	Rab9 promoter act	NPC1 promoter act	ELG1 genotox	FLuc modulator
CCOC(=O)c1cnc(SCC(=O)c2ccc(C)cc2)nc1N	1.5%	14.2%	10.6%	-3.6%	6.4%	0.7%
CC1CCN(C(=O)COC(=O)c2ccc3c(c2)OCO3)CC1	-7.0%	20.9%	3.55µM*	u	u	16.9µM*
NC(=O)c1ccccc1OCC(=O)Nc1ccc2c(c1)OCCO2	x	x	3.16µM*	u	u	8.49µM*
COc1ccc(N2CC(O)=C(c3nc(-c4ccc(Br)cc4)cs3)C2=N)cc1	-0.2%	-6.9%	-0.1%	0.3%	9.8%	-1.8%
O=C(Nc1ccc(CN2CCOCC2)cc1)c1ccc(F)cc1	x	x	u	u	u	21.3µM*
Cc1cc(C)c2c(=O)n(CC(=O)Nc3ccc(Cl)cc3)sc2n1	x	x	2.3%	-1.3%	-0.5%	7.57µM*
COc1ccc(S(=O)(=O)N(CC(=O)N2CCC(C)CC2)c2ccc(C)cc2)cc1	x	-5.6%	x	x	x	-14.6%
COc1ccc(-c2noc(-c3ccoc3C)n2)cc1OC	2.3%	x	0.6%	-3.4%	2.5%	1.3%
Cc1ccc(Nc2nc(Oc3ccc(OCc4ccccc4)nn3)nc(N3CCOCC3)n2)cc1	0.3%	u	1.8%	-0.1%	-4.2%	2.5%[2.3 µM]
Cc1nn(-c2ccccc2)c(C)c1/C=N/NC(=O)CSc1nnc(SCc2ccc(Cl)cc2)s1	0.6%	-0.4%	20.0%	13.4%	-10.4%	9.53µM*
CCN1CCN(Cc2ccc(OCc3ccccc3)cc2)CC1	-2.2%	-35.1%	16.8%[1.84 µM]	3.98µM*	10.3µM*	21.3µM*
O=c1c2c(nc3cc(-c4ccc(F)cc4)[nH]n13)CCC2	u	7.08µM*	3.16µM*	2.51µM*	18.4µM*	8.49µM*
CC(C)(C)c1ccc(Cn2c(=O)cnc3ccccc32)cc1	x	x	-0.7%	-0.6%	u	15.1µM*
CC(C)(C)c1ccc(OCC(=O)N2CCN(c3ccccn3)CC2)cc1	x	x	-0.9%	6.1%	-3.0%	12µM*
Cc1ccn2c(c1)nc(=S)n2C(=O)c1ccco1	-9.6%	17.8µM*	1.58µM*	3.98µM*	u	1.51µM*
COC(=O)CC1C(C)(C)C(O)C2CC3=C4C=C(OC)OC(c5ccoc5)[C@]4(C)CCC3[C@@]1(C)C2=O (stereo partly specified)	-4.6%	-9.1%	x	x	x	x
Cc1oc(C(=O)Nc2ccc(C(=O)O)cc2)cc1COc1ccccc1	-2.8%	-0.6%	13.3%	0.5%	8.5%	10.7µM*
Cc1sc2ncnc(NCc3cccs3)c2c1C	-3.1%	-34.3%	-30.9%	-17.3%	3.6%	2.2%
COc1ccccc1/C=N\N=C(\N)c1ccccn1	7.2%	15.8µM*	2.24µM*	u	u	6.75µM*
O=C(Cc1csc(NC(=O)Nc2ccc(Cl)cc2)n1)NCc1cccnc1	x	x	23.8%	23.8%	-0.3%	3.01µM*
CCN1CCN(CCC(=O)Nc2ccccc2OC)CC1	-3.9%	-8.2%	1.3%	-0.9%	2.1%	1.0%
C=CCn1c(C)cc(C(=O)COC(=O)COc2ccccc2C#N)c1C	x	x	8.7%	-2.0%	8.3%	1.69µM*
O=C(N/N=C/c1ccc(O)cc1)c1csc2ccccc12	-6.5%	4.1%	1.4%	19.3%	1.0%	15.1µM*
CCOc1ccc(NC(=O)c2cc3c(n(-c4ccc(OC)cc4)c2=O)CC(C)(C)CC3=O)cc1	x	-0.8%	x	x	x	-0.3%
Cc1cccc(NC(=O)CCC(=O)N/N=C/c2ccco2)c1	-2.2%	-4.6%[1.84 µM]	-0.3%	-2.0%	0.5%	0.7%
N#C/C(=C(\O)Cc1ccccc1)c1nc2ccccc2[nH]1	-2.8%	-24.5%	-2.7%	3.1%	u	-2.6%
C(=N\Nc1nc(-c2ccccc2)cs1)/c1cccnc1	-1.5%	22.4µM*	2.24µM*	3.16µM*	5.17µM*	21.3µM*
